# Assay results taken from the supplement of paper PMC9177965.
# Several values for one entry are separate records, joined by “and”; a condition that tells them apart may be missing. Equal values may be shown once.
# Test system: HT29 RNF43 G659fs (RNF43 659mut, CRISPR-edited)
# Test: cell viability activity relative to DMSO (negative = inhibition); higher = more viable cells (less growth inhibition)
# Conditions: 5 µM; 96 h
# Description: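 Broad Repurposing Library primary screen at a single dose of 5 uM. HT29 sg-Ctrl and HT29 RNF43 G659fs CRISPR-edited isogenic cells were seeded at 2500 cells/well in 384-well plates in duplicate and treated for 96 h. Viability was read by CellTiter-Glo and reported as % activity relative to DMSO, with MG132 as the positive control (negative = growth inhibition).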
row,Compound,cell viability activity
1,O=C(c1ccc(F)c(F)c1Nc1ccc(I)cc1F)N1CC(O)([C@@H]2CCCCN2)C1,-86.8%
2,CCN1CCN(Cc2ccc(Nc3ncc(F)c(-c4cc(F)c5nc(C)n(C(C)C)c5c4)n3)nc2)CC1,-49.8%
3,COc1ccc(S(=O)(=O)N(C(C)=O)c2ccccc2/C=C/c2cc[n+]([O-])cc2)cc1,-65.7%
4,CC(C)(C#N)c1ccc(N2C(=O)OCc3cnc4ccc(-c5cnc6ccccc6c5)cc4c32)cc1,-30.7%
5,Cc1nc(=O)c2cc(CN(C)c3ccc(C(=O)N[C@@H](CCC(=O)O)C(=O)O)s3)ccc2[nH]1,-60.2%
6,CCOc1ccccc1OC(c1ccccc1)C1CNCCO1 (configuration not stated),-30.5%
7,OCCCNc1cc(-c2ccnc(Nc3cccc(Cl)c3)n2)ccn1,-86.6%
8,CCNC(=O)c1noc(-c2cc(C(C)C)c(O)cc2O)c1-c1ccc(CN2CCOCC2)cc1,-86.6%
9,CCN(c1cc(C#CCN2CCOCC2)cc(C(=O)NCc2c(C)cc(C)[nH]c2=O)c1C)[C@H]1CC[C@H](N(C)CCOC)CC1,-37.5%
10,CCCCC/N=c1\ccn(Cc2ccccc2)c2ccccc12,-62.5%
11,COc1cc([C@@H]2c3cc4c(cc3[C@@H](O[C@@H]3O[C@@H]5CO[C@@H](c6cccs6)O[C@H]5[C@H](O)[C@H]3O)[C@H]3COC(=O)[C@H]23)OCO4)cc(OC)c1O,-84.4% and -59.9%
12,COC[C@H](C)NC1CCC(Nc2cc(-c3cccc(NCC4(C#N)CCOCC4)n3)c(Cl)cn2)CC1 (some centres not stated),-67.4%
13,C/C(=N/Nc1nnc2c(n1)[nH]c1c(C)cccc12)c1ccccn1,-87.6%
14,CN1CCN(Cc2ccc(-c3cnc4[nH]cc(-c5ccc6[nH]ccc6c5)c4c3)cc2)CC1,-90.1%
15,COc1cc(N2CCC(N3CCN(C)CC3)CC2)ccc1Nc1ncc(Cl)c(Nc2ccccc2P(C)(C)=O)n1,-82.9%
16,NC(=O)c1cnc(N[C@@H]2CCCC[C@@H]2N)nc1Nc1cccc(-n2nccn2)c1,-35.6% and -40.3%
17,CC(=O)O[C@H]1C(=O)[C@@]2(C)[C@H]([C@H](OC(=O)c3ccccc3)[C@]3(O)C[C@H](OC(=O)[C@H](O)[C@@H](NC(=O)c4ccccc4)c4ccccc4)C(C)=C1C3(C)C)[C@]1(OC(C)=O)CO[C@@H]1C[C@@H]2O,-58.4% and -50%
18,COc1cc(Nc2c(C#N)cnc3cc(OCCCN4CCN(C)CC4)c(OC)cc23)c(Cl)cc1Cl,-96.5%
19,Cc1cc(C2CCCCC2)n(O)c(=O)c1,-85.1%

row,Compound,cell viability activity
1,Cc1cc(Nc2ncc(Cl)c(Nc3ccccc3S(=O)(=O)C(C)C)n2)c(OC(C)C)cc1C1CCNCC1,-97.2%
2,CCCOc1ccc2[nH]c(NC(=O)OC)nc2c1,-69.6%
3,CN(C)CCOc1ccc(/C(=C(/CCCl)c2ccccc2)c2ccccc2)cc1,-85.2%
4,Nc1ncnc2c1nc(Br)n2[C@@H]1O[C@@H]2COP(=O)(O)O[C@H]2[C@H]1O,-26.8%
5,CCC(=O)N1CCN(c2ccc(-n3c(=O)ccc4cnc5ccc(-c6cnc7ccccc7c6)cc5c43)cc2C(F)(F)F)CC1,-56.6%
6,COc1cccc(-c2cc(F)ccc2[C@H]2Cc3nc(N)nc(C)c3C(=O)N2)n1,-82.4%
7,CNCCC=C1c2ccccc2CCc2ccccc21,-70.1%
8,CCS(=O)(=O)Nc1ccc2[nH]c(O)c(C(=Nc3ccc(CN4CCCCC4)cc3)c3ccccc3)c2c1,-77.1%
9,CO[C@H]1/C=C\C=C(/C)C(=O)NC2=CC(=O)C(NCCN(C)C)=C(C[C@@H](C)C[C@H](OC)[C@H](O)[C@@H](C)/C=C(\C)[C@@H]1OC(N)=O)C2=O,-93.9% and -91.4%
10,COc1cc(-c2ncn(/C=C/C(=O)OC(C)C)n2)cc(C(F)(F)F)c1,-69.7%
11,CN(C)CCN1C(=O)c2cccc3cc(N)cc(c23)C1=O,-53.7%
12,CC(C)NC(=O)N1CC[C@H](NC2=Nc3cc(F)ccc3N(CC(F)F)c3ccc(Cl)cc32)C1,-49.3%
13,CC[C@@H]1C(=O)N(C)c2cnc(Nc3ccc(C(=O)N[C@H]4CC[C@H](N5CCN(CC6CC6)CC5)CC4)cc3OC)nc2N1C(C)C,-66.4%
14,C=CC(=O)Nc1cccc(Oc2nc(Nc3ccc(N4CCN(C)CC4)cc3)ncc2Cl)c1,-46.3%
15,COc1ccc2c(c1)c(C1=C(c3c[nH]c4ccccc34)C(=O)NC1=O)cn2CCCN(C)C,-75.2%
16,O=C(CCCCCCC(=O)Nc1ccccc1)NO,-85.7%
17,S=c1[nH]cnc2nc[nH]c12,-51.6%
18,CCOc1cc2ncc(C#N)c(Nc3ccc(F)c(Cl)c3)c2cc1NC(=O)/C=C/CN(C)C,-77.4%
